Legend:
[1] = target: T1, Ephrin type-B receptor 2 (Homo sapiens) (UniProt P29323); details: at 1 µM
T1 sequence (whole entry): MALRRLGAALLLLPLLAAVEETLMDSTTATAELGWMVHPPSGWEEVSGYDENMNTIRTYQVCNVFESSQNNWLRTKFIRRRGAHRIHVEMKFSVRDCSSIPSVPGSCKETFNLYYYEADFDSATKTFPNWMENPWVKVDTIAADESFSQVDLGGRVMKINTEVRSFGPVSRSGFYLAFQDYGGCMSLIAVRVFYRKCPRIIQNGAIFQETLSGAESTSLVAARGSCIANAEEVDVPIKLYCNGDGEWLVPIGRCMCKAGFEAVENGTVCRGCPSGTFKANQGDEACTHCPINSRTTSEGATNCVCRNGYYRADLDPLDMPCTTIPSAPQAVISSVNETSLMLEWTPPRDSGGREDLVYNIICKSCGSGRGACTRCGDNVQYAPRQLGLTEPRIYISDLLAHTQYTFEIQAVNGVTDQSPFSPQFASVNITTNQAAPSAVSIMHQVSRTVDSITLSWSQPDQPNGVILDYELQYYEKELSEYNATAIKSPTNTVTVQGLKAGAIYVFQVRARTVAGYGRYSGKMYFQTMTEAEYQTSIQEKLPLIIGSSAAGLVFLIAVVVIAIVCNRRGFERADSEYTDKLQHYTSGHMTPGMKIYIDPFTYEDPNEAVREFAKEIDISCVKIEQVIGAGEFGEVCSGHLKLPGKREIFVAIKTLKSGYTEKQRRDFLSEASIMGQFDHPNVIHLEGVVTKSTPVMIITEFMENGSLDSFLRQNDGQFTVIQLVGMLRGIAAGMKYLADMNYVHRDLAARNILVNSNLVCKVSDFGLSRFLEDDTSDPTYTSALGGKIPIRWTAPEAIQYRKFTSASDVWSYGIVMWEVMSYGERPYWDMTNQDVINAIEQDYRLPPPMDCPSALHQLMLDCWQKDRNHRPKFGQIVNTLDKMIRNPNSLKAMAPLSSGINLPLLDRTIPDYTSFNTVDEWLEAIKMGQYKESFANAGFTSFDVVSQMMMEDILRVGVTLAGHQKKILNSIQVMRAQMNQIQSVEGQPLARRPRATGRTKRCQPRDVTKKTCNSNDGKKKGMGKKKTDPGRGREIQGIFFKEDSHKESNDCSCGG

[2] = target: T2, Ephrin type-B receptor 3 (Homo sapiens) (UniProt P54753); details: at 0.1 µM
T2 sequence (whole entry): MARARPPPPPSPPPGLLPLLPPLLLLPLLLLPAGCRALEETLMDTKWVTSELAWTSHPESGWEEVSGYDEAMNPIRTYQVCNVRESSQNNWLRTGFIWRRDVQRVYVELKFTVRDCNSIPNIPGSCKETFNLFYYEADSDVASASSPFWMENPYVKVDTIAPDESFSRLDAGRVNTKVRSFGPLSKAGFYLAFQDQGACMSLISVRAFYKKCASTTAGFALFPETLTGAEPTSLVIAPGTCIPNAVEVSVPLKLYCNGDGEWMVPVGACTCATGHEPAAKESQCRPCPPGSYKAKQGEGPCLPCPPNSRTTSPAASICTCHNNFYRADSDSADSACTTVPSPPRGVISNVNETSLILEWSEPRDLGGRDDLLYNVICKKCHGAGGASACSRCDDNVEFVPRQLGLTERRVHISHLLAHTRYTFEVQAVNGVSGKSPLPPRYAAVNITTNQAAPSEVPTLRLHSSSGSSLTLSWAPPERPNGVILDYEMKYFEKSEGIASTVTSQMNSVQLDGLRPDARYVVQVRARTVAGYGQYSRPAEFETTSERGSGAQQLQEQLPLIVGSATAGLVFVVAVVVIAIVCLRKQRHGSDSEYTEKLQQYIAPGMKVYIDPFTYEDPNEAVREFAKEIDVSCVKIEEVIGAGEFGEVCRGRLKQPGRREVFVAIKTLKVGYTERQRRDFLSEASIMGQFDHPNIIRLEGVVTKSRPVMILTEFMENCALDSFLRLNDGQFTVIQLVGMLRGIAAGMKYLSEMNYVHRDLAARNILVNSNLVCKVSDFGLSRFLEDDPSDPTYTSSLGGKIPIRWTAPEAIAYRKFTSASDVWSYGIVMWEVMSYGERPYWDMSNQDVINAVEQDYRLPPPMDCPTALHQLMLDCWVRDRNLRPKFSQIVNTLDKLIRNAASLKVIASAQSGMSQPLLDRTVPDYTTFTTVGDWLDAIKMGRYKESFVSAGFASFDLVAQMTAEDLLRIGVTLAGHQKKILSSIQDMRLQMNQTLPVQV

[3] = target: T2, Ephrin type-B receptor 3 (Homo sapiens); details: at 1 µM
[4] = target: T3, Ephrin type-B receptor 4 (Homo sapiens) (UniProt P54760); details: at 0.1 µM
T3 sequence (whole entry): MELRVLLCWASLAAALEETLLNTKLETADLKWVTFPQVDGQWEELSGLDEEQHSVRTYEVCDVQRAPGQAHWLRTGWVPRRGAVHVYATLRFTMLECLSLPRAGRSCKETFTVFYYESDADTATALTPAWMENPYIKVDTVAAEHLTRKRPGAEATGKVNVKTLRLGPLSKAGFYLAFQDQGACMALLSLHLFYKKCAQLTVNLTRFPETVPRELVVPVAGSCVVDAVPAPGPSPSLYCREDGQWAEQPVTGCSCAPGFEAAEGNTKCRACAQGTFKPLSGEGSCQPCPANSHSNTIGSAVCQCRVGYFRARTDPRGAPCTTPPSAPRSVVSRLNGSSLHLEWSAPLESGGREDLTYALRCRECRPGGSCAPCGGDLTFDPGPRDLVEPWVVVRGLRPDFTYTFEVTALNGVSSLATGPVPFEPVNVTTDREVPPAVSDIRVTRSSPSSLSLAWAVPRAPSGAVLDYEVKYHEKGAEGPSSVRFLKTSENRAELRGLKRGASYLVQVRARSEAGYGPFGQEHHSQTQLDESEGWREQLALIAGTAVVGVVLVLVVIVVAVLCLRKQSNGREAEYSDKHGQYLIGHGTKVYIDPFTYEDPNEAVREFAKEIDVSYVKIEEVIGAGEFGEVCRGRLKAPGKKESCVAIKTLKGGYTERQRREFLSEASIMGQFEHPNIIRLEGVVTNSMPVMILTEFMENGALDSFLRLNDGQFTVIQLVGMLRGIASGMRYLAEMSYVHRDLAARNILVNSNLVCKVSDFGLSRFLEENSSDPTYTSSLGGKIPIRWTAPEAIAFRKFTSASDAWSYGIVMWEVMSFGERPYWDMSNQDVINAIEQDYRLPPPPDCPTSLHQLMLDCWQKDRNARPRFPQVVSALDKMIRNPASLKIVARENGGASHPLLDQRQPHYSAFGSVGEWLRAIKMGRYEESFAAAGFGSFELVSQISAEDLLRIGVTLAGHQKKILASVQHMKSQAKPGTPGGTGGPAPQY

[5] = target: T3, Ephrin type-B receptor 4 (Homo sapiens); details: at 1 µM
[6] = target: Receptor tyrosine-protein kinase erbB-2 (Homo sapiens) (UniProt P04626); details: at 0.1 µM
Receptor tyrosine-protein kinase erbB-2 (Homo sapiens), sequence (P04626 whole entry): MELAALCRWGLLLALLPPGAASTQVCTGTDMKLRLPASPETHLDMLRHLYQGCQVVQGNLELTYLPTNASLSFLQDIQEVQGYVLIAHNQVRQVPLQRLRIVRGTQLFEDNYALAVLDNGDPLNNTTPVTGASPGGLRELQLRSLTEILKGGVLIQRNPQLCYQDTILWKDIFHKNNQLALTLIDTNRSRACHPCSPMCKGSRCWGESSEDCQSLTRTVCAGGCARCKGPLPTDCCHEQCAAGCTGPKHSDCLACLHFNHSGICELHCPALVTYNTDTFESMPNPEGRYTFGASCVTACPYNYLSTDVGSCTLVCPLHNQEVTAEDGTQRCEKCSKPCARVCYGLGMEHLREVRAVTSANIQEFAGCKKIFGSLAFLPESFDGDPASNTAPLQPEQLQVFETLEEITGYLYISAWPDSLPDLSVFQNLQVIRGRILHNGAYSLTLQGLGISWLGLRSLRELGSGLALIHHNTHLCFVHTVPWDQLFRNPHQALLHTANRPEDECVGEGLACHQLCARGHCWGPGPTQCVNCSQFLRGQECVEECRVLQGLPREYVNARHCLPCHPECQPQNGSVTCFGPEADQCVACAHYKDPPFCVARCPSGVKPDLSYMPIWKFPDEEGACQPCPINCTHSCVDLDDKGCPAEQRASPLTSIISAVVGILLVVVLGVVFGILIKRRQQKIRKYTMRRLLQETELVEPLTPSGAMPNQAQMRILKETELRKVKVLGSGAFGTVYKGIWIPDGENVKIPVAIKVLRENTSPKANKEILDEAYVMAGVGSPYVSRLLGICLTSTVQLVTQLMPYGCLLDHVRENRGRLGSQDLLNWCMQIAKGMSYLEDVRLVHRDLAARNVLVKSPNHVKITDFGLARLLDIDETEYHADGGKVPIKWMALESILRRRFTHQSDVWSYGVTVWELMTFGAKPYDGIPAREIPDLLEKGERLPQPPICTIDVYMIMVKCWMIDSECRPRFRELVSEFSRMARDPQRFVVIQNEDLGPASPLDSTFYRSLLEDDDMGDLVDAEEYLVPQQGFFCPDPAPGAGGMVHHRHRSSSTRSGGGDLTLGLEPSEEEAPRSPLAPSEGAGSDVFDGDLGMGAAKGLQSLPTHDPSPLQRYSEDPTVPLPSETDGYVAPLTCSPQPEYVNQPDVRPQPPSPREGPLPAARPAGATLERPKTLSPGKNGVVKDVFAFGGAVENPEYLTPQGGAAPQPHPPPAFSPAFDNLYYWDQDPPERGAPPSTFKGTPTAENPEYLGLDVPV

[7] = target: Receptor tyrosine-protein kinase erbB-2 (Homo sapiens) (UniProt P04626); details: at 1 µM
[8] = target: Receptor tyrosine-protein kinase erbB-4 (Homo sapiens) (UniProt Q15303); details: at 0.1 µM
Receptor tyrosine-protein kinase erbB-4 (Homo sapiens), sequence (Q15303 whole entry): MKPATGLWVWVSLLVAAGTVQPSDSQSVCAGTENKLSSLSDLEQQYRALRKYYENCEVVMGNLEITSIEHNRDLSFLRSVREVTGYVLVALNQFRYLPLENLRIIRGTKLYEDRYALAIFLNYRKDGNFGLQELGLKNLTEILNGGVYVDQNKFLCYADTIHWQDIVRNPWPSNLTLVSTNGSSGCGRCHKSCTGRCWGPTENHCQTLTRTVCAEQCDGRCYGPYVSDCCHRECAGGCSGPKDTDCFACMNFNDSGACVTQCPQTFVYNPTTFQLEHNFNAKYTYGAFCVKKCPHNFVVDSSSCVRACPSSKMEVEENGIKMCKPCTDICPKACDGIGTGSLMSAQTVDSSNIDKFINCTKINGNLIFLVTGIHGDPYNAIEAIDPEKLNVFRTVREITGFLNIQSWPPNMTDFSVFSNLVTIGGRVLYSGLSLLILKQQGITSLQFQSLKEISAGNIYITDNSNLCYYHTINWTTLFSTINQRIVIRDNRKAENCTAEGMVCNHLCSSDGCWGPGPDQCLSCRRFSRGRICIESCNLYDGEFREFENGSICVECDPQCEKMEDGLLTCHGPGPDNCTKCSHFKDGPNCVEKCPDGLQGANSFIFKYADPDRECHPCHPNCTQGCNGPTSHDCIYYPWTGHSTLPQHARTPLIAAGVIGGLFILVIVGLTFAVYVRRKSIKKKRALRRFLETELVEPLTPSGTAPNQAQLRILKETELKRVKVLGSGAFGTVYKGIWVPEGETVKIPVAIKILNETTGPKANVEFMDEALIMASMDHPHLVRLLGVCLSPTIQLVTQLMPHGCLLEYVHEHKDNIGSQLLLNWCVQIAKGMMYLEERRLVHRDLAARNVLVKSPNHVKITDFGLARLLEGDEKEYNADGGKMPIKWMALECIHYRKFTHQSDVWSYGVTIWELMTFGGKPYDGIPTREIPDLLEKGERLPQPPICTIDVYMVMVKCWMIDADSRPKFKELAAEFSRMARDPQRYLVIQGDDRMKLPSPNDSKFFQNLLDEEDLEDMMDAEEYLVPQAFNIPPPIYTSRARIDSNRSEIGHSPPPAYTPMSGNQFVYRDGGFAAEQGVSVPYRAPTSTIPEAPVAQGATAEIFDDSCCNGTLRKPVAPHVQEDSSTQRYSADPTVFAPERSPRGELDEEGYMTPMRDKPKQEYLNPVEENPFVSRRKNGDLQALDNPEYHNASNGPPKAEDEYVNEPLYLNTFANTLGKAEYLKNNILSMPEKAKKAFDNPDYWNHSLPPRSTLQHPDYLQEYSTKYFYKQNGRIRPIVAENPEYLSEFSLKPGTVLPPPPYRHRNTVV

[9] = target: Receptor tyrosine-protein kinase erbB-4 (Homo sapiens) (UniProt Q15303); details: at 1 µM
[10] = target: Tyrosine-protein kinase Fer (Homo sapiens) (UniProt P16591); details: at 0.1 µM
[11] = target: Tyrosine-protein kinase Fer (Homo sapiens) (UniProt P16591); details: at 1 µM
[12] = target: Tyrosine-protein kinase Fes/Fps (Homo sapiens) (UniProt P07332); details: at 0.1 µM
Tyrosine-protein kinase Fes/Fps (Homo sapiens), sequence (P07332 whole entry): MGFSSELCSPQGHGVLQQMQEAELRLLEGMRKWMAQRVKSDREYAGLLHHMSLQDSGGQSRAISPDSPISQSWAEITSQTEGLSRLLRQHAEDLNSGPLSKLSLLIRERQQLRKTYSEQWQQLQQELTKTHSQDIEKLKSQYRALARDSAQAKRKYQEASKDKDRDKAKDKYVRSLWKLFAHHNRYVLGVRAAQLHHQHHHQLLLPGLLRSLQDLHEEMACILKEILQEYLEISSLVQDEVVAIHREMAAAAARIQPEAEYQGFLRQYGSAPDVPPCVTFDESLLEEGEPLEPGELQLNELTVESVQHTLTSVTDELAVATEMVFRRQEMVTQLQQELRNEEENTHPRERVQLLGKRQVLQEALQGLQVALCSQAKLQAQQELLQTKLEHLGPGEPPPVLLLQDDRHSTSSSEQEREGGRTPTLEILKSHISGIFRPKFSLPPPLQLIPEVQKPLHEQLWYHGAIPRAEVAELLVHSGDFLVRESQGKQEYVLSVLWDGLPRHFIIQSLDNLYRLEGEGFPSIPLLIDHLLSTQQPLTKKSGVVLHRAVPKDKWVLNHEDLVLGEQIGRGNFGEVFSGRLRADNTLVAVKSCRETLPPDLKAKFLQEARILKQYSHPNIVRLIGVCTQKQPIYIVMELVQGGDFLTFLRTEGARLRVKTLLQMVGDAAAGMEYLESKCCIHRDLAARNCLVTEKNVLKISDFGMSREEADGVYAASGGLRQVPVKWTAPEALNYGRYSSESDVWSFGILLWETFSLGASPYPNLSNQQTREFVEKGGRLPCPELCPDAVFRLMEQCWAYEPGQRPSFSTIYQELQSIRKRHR

[13] = target: Tyrosine-protein kinase Fes/Fps (Homo sapiens) (UniProt P07332); details: at 1 µM
[14] = target: Fibroblast growth factor receptor 1 (Homo sapiens) (UniProt P11362); details: at 0.1 µM
[15] = target: Fibroblast growth factor receptor 1 (Homo sapiens) (UniProt P11362); details: at 1 µM
[16] = target: Fibroblast growth factor receptor 2 (Homo sapiens) (UniProt P21802); details: at 0.1 µM
Fibroblast growth factor receptor 2 (Homo sapiens), sequence (P21802 22-821 limits assumed): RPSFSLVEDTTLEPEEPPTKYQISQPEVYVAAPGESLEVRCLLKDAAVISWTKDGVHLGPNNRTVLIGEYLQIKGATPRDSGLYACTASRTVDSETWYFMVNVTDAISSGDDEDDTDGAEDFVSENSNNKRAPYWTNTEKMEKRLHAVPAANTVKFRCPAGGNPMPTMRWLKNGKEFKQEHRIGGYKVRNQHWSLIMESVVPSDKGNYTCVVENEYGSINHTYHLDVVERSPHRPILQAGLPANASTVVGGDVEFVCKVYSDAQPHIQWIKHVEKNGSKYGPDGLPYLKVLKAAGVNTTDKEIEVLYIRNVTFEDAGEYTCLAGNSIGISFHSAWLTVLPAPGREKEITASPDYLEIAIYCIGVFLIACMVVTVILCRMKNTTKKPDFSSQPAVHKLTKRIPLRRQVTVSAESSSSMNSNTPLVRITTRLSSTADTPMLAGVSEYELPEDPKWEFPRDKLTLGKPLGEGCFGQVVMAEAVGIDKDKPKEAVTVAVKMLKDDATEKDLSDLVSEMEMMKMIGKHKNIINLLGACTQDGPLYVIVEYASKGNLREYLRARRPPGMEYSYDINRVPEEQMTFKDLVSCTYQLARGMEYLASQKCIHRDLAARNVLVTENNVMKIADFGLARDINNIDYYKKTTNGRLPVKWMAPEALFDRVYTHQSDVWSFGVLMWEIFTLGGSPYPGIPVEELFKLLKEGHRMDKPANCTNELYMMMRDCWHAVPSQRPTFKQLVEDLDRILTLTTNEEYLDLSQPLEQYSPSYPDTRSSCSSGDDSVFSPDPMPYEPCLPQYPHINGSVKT

[17] = target: Fibroblast growth factor receptor 2 (Homo sapiens) (UniProt P21802); details: at 1 µM
[18] = target: Fibroblast growth factor receptor 3 (Homo sapiens) (UniProt P22607); details: at 0.1 µM
[19] = target: Fibroblast growth factor receptor 3 (Homo sapiens) (UniProt P22607); details: at 1 µM
[20] = target: Fibroblast growth factor receptor 4 (Homo sapiens) (UniProt P22455); details: at 0.1 µM;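 also: values are mean percent inhibition of FGFR4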
Fibroblast growth factor receptor 4 (Homo sapiens), sequence (P22455 22-802 limits assumed): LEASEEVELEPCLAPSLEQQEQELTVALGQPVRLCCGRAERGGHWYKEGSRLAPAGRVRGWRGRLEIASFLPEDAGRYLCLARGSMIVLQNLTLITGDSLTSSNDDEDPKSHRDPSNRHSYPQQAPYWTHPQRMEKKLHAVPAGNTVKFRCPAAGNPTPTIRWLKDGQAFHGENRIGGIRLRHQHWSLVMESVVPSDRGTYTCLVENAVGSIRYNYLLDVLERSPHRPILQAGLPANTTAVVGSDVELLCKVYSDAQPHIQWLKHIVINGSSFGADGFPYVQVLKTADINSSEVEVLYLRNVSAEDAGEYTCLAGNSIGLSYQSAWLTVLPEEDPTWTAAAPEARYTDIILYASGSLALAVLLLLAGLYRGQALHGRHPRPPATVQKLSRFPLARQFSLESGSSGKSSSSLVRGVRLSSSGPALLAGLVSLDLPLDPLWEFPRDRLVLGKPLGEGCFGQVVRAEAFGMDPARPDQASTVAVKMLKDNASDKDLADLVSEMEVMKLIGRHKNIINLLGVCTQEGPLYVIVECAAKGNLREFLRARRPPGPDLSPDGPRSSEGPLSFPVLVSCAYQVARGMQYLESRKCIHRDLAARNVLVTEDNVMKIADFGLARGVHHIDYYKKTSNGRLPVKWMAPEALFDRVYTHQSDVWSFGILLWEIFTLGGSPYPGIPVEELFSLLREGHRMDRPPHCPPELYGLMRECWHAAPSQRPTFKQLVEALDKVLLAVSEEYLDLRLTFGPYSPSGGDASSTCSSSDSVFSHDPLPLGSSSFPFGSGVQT

SMILES	inhibition [1]	inhibition [2]	inhibition [3]	inhibition [4]	inhibition [5]	inhibition [6]	inhibition [7]	inhibition [8]	inhibition [9]	inhibition [10]	inhibition [11]	inhibition [12]	inhibition [13]	inhibition [14]	inhibition [15]	inhibition [16]	inhibition [17]	inhibition [18]	inhibition [19]	inhibition [20]
COC(=O)Nc1nc2cc(Oc3cccc(NC(=O)Nc4cc(C(F)(F)F)ccc4F)c3)ccc2[nH]1	8.15%	2.88%	0.33%	0.65%	2.71%	-1.15%	-2.43%	3.99%	6.3%	0.75%	1.61%	-0.51%	0.56%	-2.84%	0%	-1.71%	2.62%	0.57%	1.54%	-1.4%
CN1CCC(C(=O)Nc2n[nH]c3nnc(-c4ccccc4)cc23)CC1	3.41%	6.23%	4.08%	2.18%	1.12%	5.08%	14.2%	17.7%	24.2%	3.91%	5.92%	3.95%	3.43%	5.69%	4.3%	5.82%	5.58%	5.57%	4.99%	-8.44%
Cc1nn(C)c2cc(N(C)c3ccnc(Nc4cccc(S(N)(=O)=O)c4)n3)ccc12	37.8%	5.14%	4.43%	7.86%	39.6%	3.03%	10.1%	11%	29.3%	4.27%	35.8%	2.04%	6.14%	-0.21%	–	5.4%	20.7%	3.96%	11.4%	-9.61%
CS(=O)(=O)CCNCc1ccc(-c2ccc3ncnc(Nc4ccc(OCc5ccccc5)c(Cl)c4)c3c2)o1	11.5%	-0.46%	2.9%	1.93%	2.4%	21.5%	69.5%	59.8%	88.1%	4.02%	10.4%	0.53%	0.08%	0.78%	3.71%	0.57%	5.46%	2.05%	4.98%	-0.26%
COc1ccc(COc2ccc(Cc3cnc(N)nc3N)cc2OC)cc1	8.3%	-1.18%	-4.82%	0.94%	3.27%	-1.55%	-2.79%	3.15%	3.43%	2.14%	2.33%	1.72%	2.24%	1.78%	2.1%	1.46%	6.83%	2.29%	0.98%	3.95%
CCn1c(-c2nonc2N)nc2cncc(C(=O)N3CC[C@H](N)C3)c21	6.1%	6.62%	4.88%	6.15%	2.54%	4.24%	7.27%	13.3%	17.8%	1.22%	3.76%	2.6%	2.26%	0.26%	1.87%	2.48%	4.96%	3.72%	2.58%	-6.25%
CC(C)=Cc1cccc2c1/C(=N/Nc1ccc(S(N)(=O)=O)cc1)C(=O)N2	5.84%	2.65%	-0.21%	1.72%	2.38%	0.59%	4.72%	5.98%	4.74%	3.57%	20.1%	0.31%	2.29%	-0.4%	14.7%	3.88%	36.8%	3.36%	–	4.09%
c1cnn2ncc(-c3ccnc(Nc4ccc5c(c4)OCCO5)n3)c2c1	29.4%	3.36%	6.8%	3.69%	12.5%	1.94%	2.67%	8.29%	12.4%	10.7%	43.7%	10.5%	48%	5.77%	5.22%	6.35%	15.9%	6.39%	15.7%	-0.77%
CCn1c(-c2nonc2N)nc2ccncc21	–	2.91%	-1.68%	-0.26%	0.27%	0.8%	-4.21%	7.5%	9.71%	2.5%	0.13%	0.83%	1.98%	0.47%	-1.46%	-0.14%	4.73%	0.49%	0.64%	-8.14%
Cc1ccc(NC(=O)c2ccnc(N3CCCC3)c2)cc1-c1ccc(C(=O)NCC2CC2)cc1	6.65%	1.72%	-1.41%	-3.04%	-2.95%	2.34%	-3.44%	6.37%	5.79%	0.77%	1.67%	5.28%	5.19%	-1.44%	2.19%	1.81%	7.09%	6.97%	4.11%	-8.29%
CCN1CCC(CC(=O)Nc2n[nH]c3nc(-c4cccs4)c(Br)cc23)CC1	1.96%	-2.11%	-3.61%	-1.44%	-2.19%	-4.26%	-1.56%	-5.1%	-7.08%	0.22%	2.34%	-3.39%	-4.54%	-3.02%	-1.95%	-4.3%	-0.25%	-1.64%	-1.77%	0.71%
N#Cc1c(NC(=O)c2cccc3ccccc23)sc2c1CCCC2	6.91%	5.39%	3.56%	3.79%	3.28%	1.65%	-0.24%	6.37%	8.55%	2.88%	1.93%	2.2%	2.36%	0.22%	2.06%	1.68%	4.84%	5.84%	4.55%	-2.84%
CC(=O)Nc1cccc(C#Cc2cncnc2Nc2ccc(OCc3cccc(F)c3)c(Cl)c2)n1	4.49%	-4.13%	-1.83%	-0.8%	0.82%	1.84%	0.35%	18.5%	62.8%	-0.09%	4.77%	-0.62%	-1.06%	-3.81%	-5.8%	-4.24%	0.03%	-1.4%	-2.39%	0.06%
Cn1cc(C=C2C(=O)Nc3cccnc32)c2ccccc21	12%	4.59%	-0.71%	0.9%	5.16%	0.95%	3.11%	9.66%	9.14%	0.48%	20.8%	1.69%	2.19%	6.57%	17.3%	9.78%	42.2%	11.2%	47.8%	2.46%
